This excerpt belongs to a sample that is enriched for the strongest signals.
What was measured:
Test in all cases: glycan array binding signal (z-score within array); higher = stronger binding
Conditions in all cases: glycan notation: IUPAC condensed, linker removed
[1] = biological target: Fuc(a1-2)Gal(b1-3)GlcNAc(b1-2)Man(a1-3)[Fuc(a1-2)Gal(b1-3)GlcNAc(b1-2)Man(a1-6)]Man(b1-4)GlcNAc(b1-4)GlcNAc
In short: (§1)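 Arrays were curated from the Consortium for Functional Glycomics database, 3228 in total, and kept only where the protein sequence was available. Binding is expressed as a within-array Z-score. This score was averaged across arrays of the same protein sequence at different concentrations or buffers and across linkers, and negative values can be read as non-binding.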

[2] = biological target: Fuc(a1-2)Gal(b1-3)GlcNAc(b1-3)[Fuc(a1-2)Gal(b1-3)GlcNAc(b1-6)]GalNAc
In short: as §1

[3] = biological target: Fuc(a1-2)Gal(b1-4)GlcNAc(b1-3)Gal(b1-4)GlcNAc
In short: as §1

[4] = biological target: Fuc(a1-2)Gal(b1-4)GlcNAc6S
In short: as §1

[5] = biological target: Fuc(a1-2)Gal3S(b1-4)GlcNAc
In short: as §1

[6] = biological target: Fuc(a1-2)[Gal(a1-3)]Gal(b1-3)GalNAc(b1-3)Gal(a1-4)Gal(b1-4)Glc
In short: as §1

[7] = biological target: Fuc(a1-2)[Gal(a1-3)]Gal(b1-3)GlcNAc(b1-2)Man(a1-3)[Fuc(a1-2)[Gal(a1-3)]Gal(b1-3)GlcNAc(b1-2)Man(a1-6)]Man(b1-4)GlcNAc(b1-4)[Fuc(a1-6)]GlcNAc
In short: as §1

[8] = biological target: Fuc(a1-2)[GalNAc(a1-3)]Gal(b1-4)GlcNAc(b1-3)Gal(b1-4)GlcNAc(b1-3)Gal(b1-4)GlcNAc
In short: as §1

[9] = biological target: Fuc(a1-3)[Gal3S(b1-4)]Glc
In short: as §1

[10] = biological target: Gal(a1-3)Gal(b1-3)[Fuc(a1-4)]GlcNAc(b1-2)Man(a1-3)[Gal(a1-3)Gal(b1-3)[Fuc(a1-4)]GlcNAc(b1-2)Man(a1-6)]Man(b1-4)GlcNAc(b1-4)GlcNAc
In short: as §1

[11] = biological target: Gal(a1-3)Gal(b1-4)[Fuc(a1-3)]GlcNAc
In short: as §1

[12] = biological target: Gal(a1-3)Gal(b1-4)[Fuc(a1-3)]GlcNAc(b1-2)Man(a1-3)[Gal(a1-3)Gal(b1-4)[Fuc(a1-3)]GlcNAc(b1-2)Man(a1-6)]Man(b1-4)GlcNAc(b1-4)GlcNAc
In short: as §1

[13] = biological target: Gal(b1-3)GalNAc(b1-3)Gal(a1-4)Gal(b1-4)Glc
In short: as §1

[14] = biological target: Gal(b1-3)GlcNAc(b1-3)Gal(b1-4)GlcNAc(b1-3)Gal(b1-4)GlcNAc(b1-2)[Gal(b1-3)GlcNAc(b1-3)Gal(b1-4)GlcNAc(b1-3)Gal(b1-4)GlcNAc(b1-6)]Man(a1-6)[Gal(b1-3)GlcNAc(b1-3)Gal(b1-4)GlcNAc(b1-3)Gal(b1-4)GlcNAc(b1-2)Man(a1-3)]Man(b1-4)GlcNAc(b1-4)[Fuc(a1-6)]GlcNAc
In short: as §1

[15] = biological target: Gal(b1-4)GlcNAc(b1-2)Man(a1-6)Man(b1-4)GlcNAc(b1-4)GlcNAc
In short: as §1

[16] = biological target: Gal(b1-4)GlcNAc(b1-3)Gal(b1-4)GlcNAc(b1-3)Gal(b1-4)GlcNAc(b1-2)Man(a1-3)[Gal(b1-4)GlcNAc(b1-3)Gal(b1-4)GlcNAc(b1-3)Gal(b1-4)GlcNAc(b1-2)Man(a1-6)]Man(b1-4)GlcNAc(b1-4)[Fuc(a1-6)]GlcNAc
In short: as §1

[17] = biological target: Gal(b1-4)GlcNAc(b1-3)Gal(b1-4)GlcNAc(b1-3)Gal(b1-4)GlcNAc(b1-2)[Gal(b1-4)GlcNAc(b1-3)Gal(b1-4)GlcNAc(b1-3)Gal(b1-4)GlcNAc(b1-6)]Man(a1-6)[Gal(b1-4)GlcNAc(b1-3)Gal(b1-4)GlcNAc(b1-3)Gal(b1-4)GlcNAc(b1-2)Man(a1-3)]Man(b1-4)GlcNAc(b1-4)[Fuc(a1-6)]GlcNAc
In short: as §1

[18] = biological target: Gal(b1-4)GlcNAc(b1-3)Gal(b1-4)GlcNAc(b1-3)Gal(b1-4)GlcNAc(b1-3)Gal(b1-4)GlcNAc(b1-2)Man(a1-3)[Gal(b1-4)GlcNAc(b1-3)Gal(b1-4)GlcNAc(b1-3)Gal(b1-4)GlcNAc(b1-3)Gal(b1-4)GlcNAc(b1-2)Man(a1-6)]Man(b1-4)GlcNAc(b1-4)[Fuc(a1-6)]GlcNAc
In short: as §1

[19] = biological target: Gal(b1-4)GlcNAc(b1-3)Gal(b1-4)GlcNAc(b1-3)Gal(b1-4)GlcNAc(b1-3)Gal(b1-4)GlcNAc(b1-2)[Gal(b1-4)GlcNAc(b1-3)Gal(b1-4)GlcNAc(b1-3)Gal(b1-4)GlcNAc(b1-3)Gal(b1-4)GlcNAc(b1-6)]Man(a1-6)[Gal(b1-4)GlcNAc(b1-3)Gal(b1-4)GlcNAc(b1-3)Gal(b1-4)GlcNAc(b1-3)Gal(b1-4)GlcNAc(b1-2)Man(a1-3)]Man(b1-4)GlcNAc(b1-4)[Fuc(a1-6)]GlcNAc
In short: as §1

[20] = biological target: Gal(b1-4)GlcNAc(b1-3)Gal(b1-4)GlcNAc(b1-3)Gal(b1-4)GlcNAc(b1-3)Gal(b1-4)GlcNAc(b1-3)Gal(b1-4)GlcNAc(b1-2)Man(a1-3)[Gal(b1-4)GlcNAc(b1-3)Gal(b1-4)GlcNAc(b1-3)Gal(b1-4)GlcNAc(b1-3)Gal(b1-4)GlcNAc(b1-3)Gal(b1-4)GlcNAc(b1-2)Man(a1-6)]Man(b1-4)GlcNAc(b1-4)[Fuc(a1-6)]GlcNAc
In short: as §1

[21] = biological target: Gal(b1-4)GlcNAc(b1-3)Gal(b1-4)GlcNAc(b1-3)[Gal(b1-4)GlcNAc(b1-3)Gal(b1-4)GlcNAc(b1-6)]GalNAc
In short: as §1

[22] = biological target: Gal(b1-4)GlcNAc(b1-6)GalNAc
In short: as §1

Gal3S(b1-3)GalNAc = biological target: Gal3S(b1-3)GalNAc
In short: as §1

Gal6S(b1-4)GlcNAc6S = biological target: Gal6S(b1-4)GlcNAc6S
In short: as §1

[23] = biological target: GalNAc(b1-4)GlcNAc(b1-3)GalNAc(b1-4)GlcNAc
In short: as §1

GlcA(b1-3)GlcNAc = biological target: GlcA(b1-3)GlcNAc
In short: as §1

B1: Erv41-EDTA (Saccharomyces cerevisiae), Q04651 (protein)
chain: MKFLVNVALVFMVVYISYIYAAAPEHHHHHHDYDIPTTENLYFQGAMGYIDQQYVVDSQVRDTVQINMDIYVNTKCDWLQINVRDQTMDRKLVLEELQLEEMPFFIPYDTKVNDINEIITPELDEILGEAIPAEFREKLDTRSFFDESDPNKAHLPEFNGCHVFGSIPVNRVSGELQITAKSLGYVASRKAPLEELKFNHVINEFSFGDFYPYIDNPLDNTAQFNQDEPLTTYVYYTSVVPTLFKKLGAEVDTNQYSVNDYRYLYKDVAAKGDKMPGIFFKYNFEPLSIVVSDVRL
Question: What does the source list for B1?
Answer: glycan array binding signal (z-score) [1]: 0.618; glycan array binding signal (z-score) [2]: 2.18; glycan array binding signal (z-score) [3]: -0.317; glycan array binding signal (z-score) [4]: 0.642; glycan array binding signal (z-score) [5]: -0.093; glycan array binding signal (z-score) [6]: -0.396; glycan array binding signal (z-score) [7]: 0.605; glycan array binding signal (z-score) [8]: 0.784; glycan array binding signal (z-score) [9]: -0.042; glycan array binding signal (z-score) [10]: -0.414; glycan array binding signal (z-score) [11]: -0.74; glycan array binding signal (z-score) [12]: 2.1; glycan array binding signal (z-score) [13]: 1.08; glycan array binding signal (z-score) [14]: 1.31; glycan array binding signal (z-score) [15]: -0.604; glycan array binding signal (z-score) [16]: 1.64; glycan array binding signal (z-score) [17]: 2.65; glycan array binding signal (z-score) [18]: 2.2; glycan array binding signal (z-score) [19]: 2.63; glycan array binding signal (z-score) [20]: 3.41; glycan array binding signal (z-score) [21]: 1.32; glycan array binding signal (z-score) [22]: 1.98; glycan array binding signal (z-score) (Gal3S(b1-3)GalNAc): 0.809; glycan array binding signal (z-score) (Gal6S(b1-4)GlcNAc6S): -0.128; glycan array binding signal (z-score) [23]: -0.339; glycan array binding signal (z-score) (GlcA(b1-3)GlcNAc): -0.217

Reference: the supplement of paper PMC8728848
